# Compounds with a hit are over-represented: about 8% of the library has one in this group of screens.
# Lassa entry inh: inhibitors of Lassa virus binding or cell entry; Lassa virus pseudotype entry inhibition, cell reporter; AID 540256; 300,000 tested, 1.2% active; Potency, µM (titrated, usually from 37.9 µM), for the others: top-dose activity change, negative = inhibition, usual class: inhibitors; calls by dose curve; tested in HEK293 cells; note: potency is the fitted concentration of half-maximal effect; % is set by controls: 0 for no effect and ±100 for the full control effect; nearly all actives have a fitted effect of over 50% in size
# Marburg entry inh: blocks Marburg virus binding to or entry into cells; Marburg virus pseudotyped entry inhibition, cell reporter; Potency, µM (series often up to 37.8 µM), for inactives: at the highest dose activity change, negative = inhibition, usual class: inhibitors; 300,000 tested, 1.8% active; calls by dose curve; tested in HEK293 cells; note: potency is the fitted concentration of half-maximal effect; % is set by controls: 0 for no effect and ±100 for the full control effect
# HCMV inh: inhibitors of human cytomegalovirus. activity change, negative = inhibition, % at 57.5 µM. AID 1259415. HFF cells, HCMV-luciferase reporter, 72 h; stronger effect = lower value. 410,000 tested, 4.5% active; in the data active = activity change below about -60%; inconclusive = no clear call, values can overlap the other calls; inactive = above about -39%; note: % is set by controls: 0 for no effect and ±100 for the full control effect
#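 Two-dose cell screen: HFF monolayers treated with compounds and infected with luciferase-expressing HCMV at 1 PFU/cell, 72 h at 37C, then lysed for luciferase measurement.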
# HCV inhibitor: inhibitors of hepatitis C virus infection; Huh7.5.1 HCVcc-Cre infection, luciferase reporter, 44 h; Potency, µM (top dose mostly 41.8 µM), for the others: top-dose activity change, negative = inhibition, actives largely listed as inhibitors; 340,000 tested, 3.4% active; active = well fitted inhibition curve with a large enough effect; inconclusive = small, poorly fitted or top-dose-only effect, or another doubt; inactive = no such curve, though single readings can be large or run the other way; note: potency is the fitted concentration of half-maximal effect; % is set by controls: 0 for no effect and ±100 for the full control effect
#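 Reporter virus HCVcc-Cre (~0.5 moi) infects cells exposed to compound; seeding density 1,000 cells/well with 4 h settling beforehand. Luminescence, 15 sec read, taken 44 h post-infection following a 15 min RT substrate incubation.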
# FMDV inh: foot and mouth disease virus antiviral activity; AID 1159524; 410,000 tested, 1.2% active; FMDV antiviral cell-based qHTS; Potency, µM (doses to about 57.9 µM), without a hit: at the highest dose activity change, negative = inhibition, most hits filed as inhibitors; calls by dose curve; tested in HEK293T cells; note: read-out not given here; potency is the fitted concentration of half-maximal effect; % is set by controls: 0 for no effect and ±100 for the full control effect; nearly all actives have a fitted effect of over 45% in size
# SARS PLpro yeast: blocks SARS-CoV papain-like protease in a yeast assay. 330,000 tested, 0.19% active. S. cerevisiae expressing SARS-CoV PLpro, growth rescue. Potency, µM (series often up to 32.9 µM), for the others: top-dose activity, positive = growth rescue, hits mostly activators; calls by dose curve; note: potency is the fitted concentration of half-maximal effect; 0% is about no effect; nearly all actives have a fitted effect of over 55% in size
# * = called active by the depositor; ? = inconclusive; · = no result shown; ! = not confirmed by another sample; [ ] = another dose, or the depositor's remark.
SMILES,Lassa entry inh,Marburg entry inh,HCMV inh,HCV inhibitor,FMDV inh,SARS PLpro yeast
CCN1CCN(c2cc(C)c3cc(NC(=S)NCCN(C)C)ccc3n2)CC1,?,?,32,?,9%,-1%
COc1ccc(/C=C2/N=C(SCC(=O)Nc3cc(C)on3)N(c3ccccc3)C2=O)cc1,-14%,-3%,-6,5%,-12%,15%
COc1cc(C(=O)OCC(=O)NC(N)=O)cc(CN2C(=O)c3ccccc3C2=O)c1OC,·,·,9,21%,-13%,3%
C[C@@H](NC(=O)CN(c1ccccc1)S(=O)(=O)N(C)C)c1ccccc1,16%[46.1 µM],1%[46.1 µM],-105*,·,-24%,·
CNCCc1cnc(CCC(c2ccccc2)c2ccccc2)[nH]1,?,5.8µM*,·,·,·,·
Nc1ccn([C@@H]2O[C@H](CNC(=O)[C@H]3CCC(=O)N3)[C@@H](O)[C@H]2O)c(=O)n1,·,·,-6,·,-3%,·
CCN(C(=O)C(=O)c1c[nH]c2ccccc12)c1ccccc1,·,·,27,-3%,2%,1%
O=C(Nc1ccc(S(=O)(=O)N2CCOCC2)cc1)c1cc(-c2cc(Cl)ccc2O)n[nH]1,·,·,-65*,10µM*,?,0%
O=[N+]([O-])c1ccc(O)c(NC(=S)Nc2ccccc2)c1,2%,16%,-89*,-10%,43%,-3%
O=C(CCCc1ccccc1)NCCN1CCOCC1,2%,24%,-100*,20%,16%,8%
COc1ccc(CN(C)CC2CCCN(CCc3ccc(F)cc3)C2)c(OC)c1OC (centres undefined),·,·,11,?,-27%,-2%
CCC(=O)c1cn(CC(=O)Nc2c(C)cccc2C)c2ccccc12,·,·,11,-8%,-19%,0%
COc1ccc(CCN2CCCC(CN(C)Cc3cccc(OC)c3)C2)cc1 (centres undefined),?,?,-18,7.9µM*,-8%,3%
Cc1ccc(-c2nnn3c2nc(NCc2ccc4c(c2)OCO4)c2ccccc23)cc1,6%[46.1 µM],1%[46.1 µM],50,·,6%,·
COc1cc(/C=N/N2CCN(Cc3ccc(C)cc3)CC2)cc(OC)c1O,·,·,?,-21%,-27%,7%
N#C/C(=C(/O)c1cccc(F)c1)c1nc2ccccc2s1,·,·,-70*,-14%,-3%,-3%
N/C(=N\NC(=O)c1sccc1OCc1ccc(Cl)cc1Cl)c1ccccn1,?,8.9µM*,?,?,-17%,-1%
CC(=O)N(CN1C(=O)CCC1=O)c1ccc(Cl)c(Cl)c1,·,·,-66*,8%,11µM*,3%
CC1(C(=O)NS(=O)(=O)Cc2ccccc2)CCN1C(=O)C1(c2ccc(Cl)cc2)CC1 (centres undefined),·,·,?,·,15%,·
Clc1cnc(Oc2ccc(Oc3ncc(Cl)cc3Cl)cc2)c(Cl)c1,?,1µM*!,-24,23%,-10%,2%
Cc1cccc(NC(=O)Cn2c(=O)n(CCC(=O)N3CCc4ccccc4C3)c(=O)c3ccccc32)c1,-18%[46.1 µM],?,-2,·,4%,·
Cc1ccc(Cn2c(C(=O)O)c(CNCc3ccc(C)o3)c3ccc(C)cc32)cc1,15%[46.1 µM],·,6,·,-20%,·
Cc1csc(N(C(=O)c2cccc(S(=O)(=O)N(C)C)c2)c2ccccc2)n1,?,3%,-3,12%,8.9µM*,3%
CCN(CC)CCC[C@H](C)N=C(c1ccccc1)c1c(O)n(C)c(=O)n(C)c1=O,·,-2%,·,·,·,·
CCOC(=O)C1(N(CC)CC)Sc2cc(C)ccc2NC1=O (centres undefined),?,?,-14,?,-17%,-11%
SMILES,Lassa entry inh,Marburg entry inh,HCMV inh,HCV inhibitor,FMDV inh,SARS PLpro yeast
COc1ccccc1-c1ccnc(-n2ncc(C(=O)NCc3cccnc3)c2C)n1,·,·,·,·,9%,·
COC(=O)c1nn(-c2ccc(Oc3ccccc3)cc2)c(=O)cc1O,-15%[46.1 µM],8%[46.1 µM],16,-5%,-11%,-3%
CC(=O)c1cn(CC(=O)NCCc2c[nH]c3ccccc23)c2ccccc12,·,·,-38,10µM*,?,-3%
CC(=O)Nc1ccc2c(c1)C(=O)c1ccccc1C2=O,4%,3%,34,10µM*,57%,-11%
CCOC(=O)c1c(NC(=O)CSc2nc3ccccc3c(=O)n2-c2ccc(F)cc2)sc(C(C)=O)c1C,1%,-8%,53,3%,0%,?
FC(F)(F)c1cnc(N2CCCN(C(=S)Nc3ccccc3)CC2)c(Cl)c1,?,?,-85*,?,?,-2%
CCn1ncc(C2=NOC(C(=O)NCC(C)C)C2)c1C (centres undefined),?,7%,18,10%,23%,-2%
CSc1c(SCc2ccccc2)cnn(-c2ccccc2)c1=O,5.2µM*,28%,4,-14%,-17%,11%
CC(C)C(NC(=O)c1c(F)cccc1F)C(=O)NC1CC(C)(C)NC(C)(C)C1 (centres undefined),-9%[46.1 µM],-6%[46.1 µM],-26,9%,9%,4%
CCN(C#N)c1nc(N(C)C)nc(N(C)C)n1,-4%,19%,-12,10µM*,0%,-2%
Cc1nn(-c2ccccc2)c(C)c1/C=N/NC(=O)c1cc(C2CC2)[nH]n1,-20%,?,10,-10%,-3%,0%
Cc1cc(N2CCN(C)CC2)nc2ccc(NC(=S)NCCN3CCc4ccccc4C3)cc12,·,0%,?,11µM*,-22%,1%
CCOc1ccccc1NC(=O)CSc1ccc(-c2sc(C)nc2C)nn1,?,?,?,?,25µM*,-4%
Oc1ccc[n+](CCCCC[n+]2cccc(O)c2)c1,·,1%,-13,10%,-14%,0%
Cc1nn(-c2ccccc2)c(C)c1/C=N/NC(=O)c1cccs1,3.2µM*,11µM*,33,?,21%,8%
COCCN1CCC(CNCc2cn(-c3cc(C)ccc3C)nc2-c2ccccc2)C1 (centres undefined),·,·,-60*,7.9µM*,-6%,0%
COc1ccc(Nc2nc(-c3ccccc3)nc3ccccc23)cc1S(=O)(=O)N1CCOCC1,·,·,-60*,22µM*,?,-4%
CC(C)(C)SCCNC(=O)CN(c1ccccc1)S(=O)(=O)c1ccc(F)cc1,1%,-6%[46.1 µM],2,8%,14%,0%
CCc1cccc(C)c1NC(=O)Cn1c(=O)cc(C(F)(F)F)c2c(C)nn(C)c21,-13%[46.1 µM],·,5,·,-17%,·

# From PubChem
